“And” between values parts separate entries of the source, which are not always exact repeats. Equal entries are not always repeated. Among all 360,000 compounds or so, about 830 (0.23%) were called active. What follows is part of a selection rich in actives, with near analogues and random picks from the rest. A number with no mark means an inactive call.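 Rule for the calls: active = mean luciferase reporter signal, scaled so untreated is 0 and the glycosylation-blocking control 100, at or above a set limit in every replicate; inconclusive = mean reaches the limit but not every replicate does; inactive = mean below the limit.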

This test is described as follows: increase of ERlucT glycosylation luciferase signal, primary screen, N-linked glycosylation inhibitor project, D54 ERlucT cells, luminescence, set 2 (AID 588692).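 Note: luciferase carries N-glycosylation sites so blocking glycosylation raises the light; 0% = median of neutral control wells and 100% = median of 100 nM tunicamycin wells.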 Particulars: 24 h, at 12.5 µM, hits give high values, percent of 100 nM tunicamycin response.
With `O=C(COc1ccc(Cl)cc1)Nc1ccc2oc(=O)ccc2c1`, the reporter increase is -2%. Take `CC1CCN(c2ccc(C(=O)NCc3ccc4c(c3)OCO4)cc2[N+](=O)[O-])CC1`: the reporter increase was -1.89%. As for `CCn1c(SCC(=O)NC2CC2)nnc1-c1ccccc1OC`, the reporter increase was 1.11%. Take `CCc1nnc(NC(=O)C2CC(=O)N(c3ccc4c(c3)OCCO4)C2)s1` (centres undefined): the reporter increase was 1.58%. Under `Cc1ccc(Nc2nc(CSc3nnc(-c4ccncc4)n3-c3ccccc3C)cs2)cc1` stands -2.15%; under `O=c1ccc2cc(S(=O)(=O)NCCCc3ccccc3)ccc2[nH]1`, -0.159%. Turning to `COC(=O)c1ccc(COC(=O)C2CCN(S(=O)(=O)c3c(Cl)cccc3Cl)CC2)o1`, the reporter increase was 0.74%. Take `N#Cc1ccc(C2=CC(=O)C[C@H](c3ccc(Cl)cc3)C2)cc1`: the reporter increase is 1.89%. As to `CSc1ncnc2c1ncn2CCCNCc1ccco1`, the reporter increase is -1.13%. Under `O=C(NCCCn1ccnc1)c1cc(-c2ccccc2)on1` stands 86.5% (active); under `Cc1cc(C)c2nc(SCC(=O)N(C)C3CCS(=O)(=O)C3)cc(C)c2c1` (centres undefined), -2.35%. `O=C1/C(=C\c2ccc(O)cc2)CCC1CNc1ccc(Cl)cc1` (centres undefined): the reporter increase was 10.4%. Turning to `CC/C(=N/Nc1ccccc1)c1cnnc(SC)n1`, the reporter increase is 0.994%. Under `Cn1c(=O)[nH]c2c(c(C(=O)O)nn2C)c1=O` stands -0.816%; under `O=C(OC(C(=O)NC1CCCC1)c1ccc(F)cc1)c1ccno1` (centres undefined), 3.11%; under `C=CCC[C@@H](Cc1ccc(F)cc1)C(=O)OC[C@H](Cc1c[nH]c2ccccc12)NC(=O)[C@@H](CC=C)CC(=O)N(CCO)Cc1ccccc1`, -0.357%. In the case of `O=C1c2cccc3c([N+](=O)[O-])ccc(c23)C(=O)N1CC1CCCO1` (centres undefined), the reporter increase is 29.4% (active). As to `CCOCCCNC(=S)N1CCC(NC(=O)C2CCCCC2)CC1`, the reporter increase is -1.17%. Take `NNC(=O)CNC(c1ccccc1)c1cc(Cl)ccc1NC(=O)c1ccccc1` (centres undefined): the reporter increase is -3.39%. Under `O=c1c2cc(-c3ccccc3)sc2nc2n1N=C(c1cccs1)CS2` stands -9.8%; under `Cc1cccc(C(=O)Nc2ccc(C(=O)/C=C/c3cccs3)cc2)c1`, -1.77%; under `Cc1ccc(OCC(=O)Nc2ccc(NC(=O)c3cccs3)cc2)c(C)c1`, 79.9% (active). Under `Cc1cc(S(=O)(=O)c2cc3ccc(O)c(C)c3oc2=O)ccc1F` stands 1.14%. Under `Cc1ccc(F)c(S(=O)(=O)NC(=O)C2(C)CCN2C(=O)CCc2cccs2)c1` (centres undefined) stands 2.26%.

As to `O=C(CNCc1ccco1)Nc1cc(S(=O)(=O)N2CCOCC2)ccc1N1CCCC1`, the reporter increase was 2.55%.

In the case of `CC(=O)NC(Cc1ccc(F)c(F)c1)C(=O)NC1CCN(c2nnnn2-c2ccccc2)CC1` (centres undefined), the reporter increase is 0.485%. Under `CC/C(=N\NC(=O)c1c(C)nc2ccccn12)c1ccc(Cl)cc1` stands -0.008%; under `Cc1cc(O)ccc1-c1cc(C(=O)NCc2cc(C(F)(F)F)cc(C(F)(F)F)c2)[nH]n1`, 1.18%. Under `COc1ccc(Cl)cc1NS(=O)(=O)c1cccc(C(=O)NC2CCC(O)CC2)c1` (centres undefined) stands -1%; under `Cc1cccc(C)c1NC(=O)Nc1ccccc1-n1ccnc1`, 0.968%; under `Cc1cc(C)c2nc3nc(C)cc(C)c3c(N)c2c1`, 79% (active). Take `C=CCn1c(SCC(=O)NCC2CCCO2)nc2sc(C)c(C)c2c1=O` (centres undefined): the reporter increase is -1.1%. For `C[C@@H]1CN([C@@H](C)CO)C(=O)c2cc(Br)cnc2O[C@@H]1CN(C)C(=O)C1CCCCC1`, the reporter increase was -0.264%. Under `O=C(Nc1ccc(S(=O)(=O)N2CCc3ccccc3C2)cc1)c1ccccc1` stands -1.85%.

Consider `Cn1c(CCN2CCN(c3ccccn3)CC2)nc2cc(NS(=O)(=O)c3ccc(F)cc3)ccc21`, for which the reporter increase is -5.5%. Under `COc1ccccc1C(=O)COC(=O)CSCC(=O)Nc1cc(C)on1` stands 1.73%; under `O=C(NCc1ccc2c(c1)OCO2)c1cc([N+](=O)[O-])ccc1N1CCOCC1`, 25.7% (active); under `COc1cc(N/C=C2\CC(=O)NC(C)=C2C#N)cc(OC)c1OC`, 0.911%.

Take `COc1ccc(-c2ccc(CN3C(CC(C)C)C(=O)N(Cc4cn(CC5CCCCC5)nn4)CCS3(=O)=O)cc2)cn1` (centres undefined): the reporter increase was 4.1%. Regarding `CN(NC(=O)C1CC(=O)N(c2ccccc2)C1)C1=NS(=O)(=O)c2ccccc21` (centres undefined), the reporter increase was 1.73%. Take `CC1(C)O[C@@H]2[C@H](O1)[C@@H](COS(=O)(=O)O)O[C@H]2n1ccc(=O)[nH]c1=O`: the reporter increase was 2.9%. Regarding `C1CC1Cc1noc(CN2CCN(CC3CC3)CC2)n1`, the reporter increase is -0.901%. For `Cc1cccn2cc(-c3cccc(S(=O)(=O)N4CCCCC4)c3)nc12`, the reporter increase is -0.565%.

`Cc1cccc(NC(=O)C(C)N2C(=O)C3C4CC(C(Br)C4Br)C3C2=O)c1` (centres undefined): the reporter increase is 2.15%. Under `C/C(=N\NC(=O)OC(C)(C)C)c1ccc[nH]1` stands -4.4%; under `N#Cc1cc([N+](=O)[O-])ccc1NCC1CCCO1` (centres undefined), -0.076%; under `Cc1ccc(Nc2nc(N)nc(CN3CCN(Cc4ccccc4)CC3)n2)cc1Cl`, 49% (active). For the compound `O=C(/C=C/c1ccc(Cl)cc1)N1CCN(c2ccccc2[N+](=O)[O-])CC1`, the reporter increase was 0.213%. Under `Cc1sc2c(c1C)c(=O)n(-c1ccccc1)c1nncn21` stands 3.73%.

As to `O=C(Cc1ccc([N+](=O)[O-])cc1)NCCc1ccc2c(c1)OCO2`, the reporter increase was -0.789%. Under `COCCCNC(=O)c1cccc2c(-c3ccc(O)c(OC)c3)coc12` stands 31.5% (active). As to `Cn1cnc2c1c(=O)n(Cc1ccccc1C#N)c(=O)n2C`, the reporter increase was 1.69%. For `Cn1c(=O)n(C)c2cc(C(=O)Nc3ccc4c(c3)OCO4)ccc21`, the reporter increase is 70.1% (active).

`O=C(N/N=C\c1cccc(Br)c1)c1ccccc1-n1cccc1`: the reporter increase is 0.034%. Under `COc1ccc(C(C)C)cc1-c1ccc2nncn2c1` stands -0.123%; under `CC(=O)NC(c1ccccc1)c1nc(-c2ccccc2C)cs1` (centres undefined), 11.9%; under `CC[C@H](C)C(=O)N[C@H]1CCCN1C(=O)/C=C/c1ccccc1`, -0.751%. Under `O=[N+]([O-])c1cc(S(=O)(=O)Nc2cccc(Cl)c2)ccc1N=Nc1c(O)[nH]c2ccccc12` stands -5.47%. As to `Cc1ccc(C)c(NC(=O)CCC(=O)N/N=C2/CC(=O)CC(C)(C)C2)c1`, the reporter increase was 0.203%. Under `CCN(C(=O)COC(=O)c1cc(S(=O)(=O)N2CCc3ccccc32)ccc1OC)C1CCS(=O)(=O)C1` (centres undefined) stands -1.41%. Under `CCC1=C(OC(=O)N(CC)CC)N2C(=O)OC(=NCCc3c[nH]c4ccccc34)[C@]2(C)[C@H]2C1=CC[C@H]1C(=O)N(CC)C(=O)[C@H]12` stands -4.07%; under `Cc1ccc2nc(-c3ccncc3)cc(C(=O)Nc3ccc(OC(F)F)cc3)c2c1`, -8.25%; under `Cn1c(=O)n(C)c2cc(S(=O)(=O)Nc3ccc(F)cc3)ccc21`, 2.56%. Take `CN(CCOc1ccc(CC2SC(=O)NC2=O)cc1)c1ccccn1` (centres undefined): the reporter increase was 4.03% and 1.28%.

For the compound `COCOc1cccc(CN2CCC(C)(Oc3ccc(SC)cc3)C2)c1` (centres undefined), the reporter increase is -0.871%.

As to `Nc1ccc(C(=O)Nc2ccccc2N)cc1`, the reporter increase was 69.6% (active).

Turning to `Cc1ccc(OCC(=O)Nc2ccc(N3CCN(C(=O)c4ccco4)CC3)cc2)c(C)c1`, the reporter increase was -5.46%.

For the compound `COc1cc(C(=S)N2CCOCC2)cc(OC)c1OC(=O)c1cc([N+](=O)[O-])c(C)c([N+](=O)[O-])c1`, the reporter increase is 1.27%. Under `CCOC(=O)c1cc2cc(-c3c(C(=O)OCC)oc4cc(O)cc(O)c4c3=O)ccc2o1` stands -0.142%; under `CNC(=O)c1cccc2nc3ccccc3nc12`, 39.1% (active); under `Cc1cc(F)ccc1N1CCC(N2CCN(C)C(CCO)C2)CC1` (centres undefined), -1.14%. Turning to `OC[C@@H]1CN(Cc2ccc3c(c2)OCO3)C[C@H](n2cnc3c(NCc4ccco4)ncnc32)O1`, the reporter increase was -0.219%. On to `Cc1cccc(N2C(=O)N3[C@H](c4ccc(F)cc4)[C@@H]4C(=O)N(C5CCCCC5)C(=O)[C@@H]4[C@]3(Cc3ccccc3)C2=O)c1`, for which the reporter increase is 78.2% (active). Turning to `COCCNC(=O)CN1C(=O)CSc2ncccc21`, the reporter increase was 3.24%.

Source of the values: PubChem BioAssay AID588692 (Broad Institute, 2011).
